Data reported in PubChem BioAssay (Tox21).
Unmarked numbers belong to inactive results. Inconclusive results are not listed. Entries that show only a call come without a potency. Active and inactive are the calls of the source. Calls follow the shape of the dose curve; as a rule, active = well fitted curve in the direction sought with a large enough effect in the repeat runs; inconclusive = weak or mixed curves; inactive = no such curve, though single readings can be large; an effect the other way counts as inactive or inconclusive.

Tests used:
[1] = qHTS RealTime-Glo MT Cell Viability Assay in HepG2 cells - 40 hour (AID 1224870); also: nearly all actives have a fitted effect of over 50% in size
Outline: (§1)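 HepG2 cells (600/well) mixed with RealTime-Glo MT reagent, settled 5 h at 37 C/5% CO2 before compound addition. Nonlytic NanoLuc luminescence from viable-cell prosubstrate reduction read repeatedly during 40 h treatment at 37 C.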

[2] = A CellTox Green Cytotoxicity Assay to monitor cytotoxicity in HEK293 cells - 40 hour (AID 1224871); also: nearly all actives have a fitted effect of over 45% in size
Outline: (§2)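 Cytotoxicity was tracked continuously in HEK293 cells by a DNA-binding dye excluded from viable cells. Compounds were transferred in DMSO 5 h after seeding; fluorescence was recorded at intervals up to 40 h.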

[3] = qHTS RealTime-Glo MT Cell Viability Assay in HEK293 cells - 16 hour (AID 1224872); also: nearly all actives have a fitted effect of over 50% in size; also: potency is read from the fitted curve at half-maximal effect
Outline: (§3)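 Tox21 10K qHTS, HEK293, 600 cells/well, RealTime-Glo reagent co-dispensed with cells; 5 h preincubation, compound by pintool, 37 C, luminescence at 0–40 h.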

[4] = qHTS RealTime-Glo MT Cell Viability Assay in HepG2 cells - 8 hour (AID 1224873); also: nearly all actives have a fitted effect of over 55% in size
Outline: as §1

[5] = qHTS RealTime-Glo MT Cell Viability Assay in HEK293 cells - 40 hour (AID 1224874); conditions: RealTime-Glo luminescence; max response: active compounds read low; also: nearly all actives have a fitted effect of over 50% in size; also: potency is read from the fitted curve at half-maximal effect
Outline: (§4)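 Nonlytic bioluminescent viability monitoring. HEK293 at 600 cells/well with reagent; 5 h settle; compound transfer by pintool; plates held at 37 C and read at set time points.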

[6] = A CellTox Green Cytotoxicity Assay to monitor cytotoxicity in HEK293 cells - 24 hour (AID 1224875); also: series mostly up to about 77 µM; nearly all actives have a fitted effect of over 45% in size
Outline: as §2

[7] = A CellTox Green Cytotoxicity Assay to monitor cytotoxicity in HepG2 cells - 16 hour (AID 1224876); also: nearly all actives have a fitted effect of over 45% in size
Outline: (§5)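 Real-time, homogeneous cytotoxicity readout: dead-cell DNA staining by CellTox Green in HepG2 monolayers, fluorescence measured at timed intervals up to 40 h of continuous compound exposure.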

[8] = qHTS RealTime-Glo MT Cell Viability Assay in HepG2 cells - 32 hour (AID 1224877); also: nearly all actives have a fitted effect of over 55% in size
Outline: (§6)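 Cells + NanoLuc/prosubstrate dispensed (600 cells/well) → 5 h at 37 C/5% CO2 → compounds in DMSO transferred → 40 h incubation at 37 C, luminescence read at 0, 8, 16, 24, 32, 40 h.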

[9] = A CellTox Green Cytotoxicity Assay to monitor cytotoxicity in HepG2 cells - 24 hour (AID 1224878); also: nearly all actives have a fitted effect of over 45% in size
Outline: as §5

[10] = A CellTox Green Cytotoxicity Assay to monitor cytotoxicity in HepG2 cells - 40 hour (AID 1224879); also: nearly all actives have a fitted effect of over 40% in size
Outline: as §5

[11] = qHTS RealTime-Glo MT Cell Viability Assay in HEK293 cells - 0 hour (AID 1224880); also: nearly all actives have a fitted effect of over 45% in size; also: potency is read from the fitted curve at half-maximal effect
Outline: as §4

[12] = A CellTox Green Cytotoxicity Assay to monitor cytotoxicity in HEK293 cells - 32 hour (AID 1224881); also: nearly all actives have a fitted effect of over 40% in size
Outline: as §2

[13] = A CellTox Green Cytotoxicity Assay to monitor cytotoxicity in HepG2 cells - 0 hour (AID 1224882); also: nearly all actives have a fitted effect of over 35% in size
Outline: as §5

[14] = A CellTox Green Cytotoxicity Assay to monitor cytotoxicity in HepG2 cells - 32 hour (AID 1224883); also: nearly all actives have a fitted effect of over 50% in size
Outline: as §5

[15] = A CellTox Green Cytotoxicity Assay to monitor cytotoxicity in HEK293 cells - 8 hour (AID 1224884); also: nearly all actives have a fitted effect of over 35% in size
Outline: as §2

[16] = qHTS RealTime-Glo MT Cell Viability Assay in HepG2 cells - 16 hour (AID 1224885); also: nearly all actives have a fitted effect of over 50% in size
Outline: as §6

[17] = qHTS RealTime-Glo MT Cell Viability Assay in HEK293 cells - 24 hour (AID 1224886); also: nearly all actives have a fitted effect of over 50% in size; also: potency is read from the fitted curve at half-maximal effect
Outline: as §3

[18] = qHTS RealTime-Glo MT Cell Viability Assay in HEK293 cells - 8 hour (AID 1224887); also: nearly all actives have a fitted effect of over 50% in size; also: potency is read from the fitted curve at half-maximal effect
Outline: as §4

[19] = A CellTox Green Cytotoxicity Assay to monitor cytotoxicity in HEK293 cells - 16 hour (AID 1224888); also: nearly all actives have a fitted effect of over 35% in size
Outline: as §2

[20] = qHTS RealTime-Glo MT Cell Viability Assay in HepG2 cells - 0 hour (AID 1224889); also: nearly all actives have a fitted effect of over 50% in size; also: potency is read from the fitted curve at half-maximal effect
Outline: as §6

SMILES: CCc1c(C)[nH]c2c1C(=O)C(CN1CCOCC1)CC2 (configuration not stated)
- Potency [1]: inactive
- Potency [2]: inactive
- Potency [3]: inactive
- outcome [4]: inactive
- max response [5]: 2.91%
- Potency [6]: inactive
- Potency [7]: inactive
- Potency [8]: inactive
- Potency [9]: inactive
- Potency [10]: inactive
- Potency [11]: inactive
- Potency [12]: inactive
- Potency [13]: inactive
- Potency [14]: inactive
- Potency [15]: inactive
- outcome [16]: inactive
- Potency [17]: inactive
- Potency [18]: inactive
- Potency [19]: inactive
- Potency [20]: inactive

SMILES: O=C(NC1CCN(CCc2c[nH]c3ccccc23)CC1)c1ccccc1
- Potency [1]: inactive
- Potency [2]: inactive
- Potency [3]: 9.52 µM (active)
- outcome [4]: inactive
- Potency [5]: 9.52 µM (active)
- Potency [6]: inactive
- Potency [7]: inactive
- Potency [8]: inactive
- Potency [9]: inactive
- Potency [10]: inactive
- Potency [11]: inactive
- Potency [12]: inactive
- Potency [13]: inactive
- Potency [14]: inactive
- Potency [15]: inactive
- outcome [16]: inactive
- Potency [17]: 8.49 µM (active)
- Potency [18]: 9.52 µM (active)
- Potency [19]: inactive
- Potency [20]: inactive

SMILES: C[Si](C)(C)O[Si](C)(C)O[Si](C)(C)C
- Potency [1]: inactive
- Potency [2]: inactive
- Potency [3]: inactive
- outcome [4]: inactive
- max response [5]: 7.13%
- Potency [6]: inactive
- Potency [7]: inactive
- Potency [8]: inactive
- Potency [9]: inactive
- Potency [10]: inactive
- Potency [11]: inactive
- Potency [12]: inactive
- Potency [13]: inactive
- Potency [14]: inactive
- Potency [15]: inactive
- outcome [16]: inactive
- Potency [17]: inactive
- Potency [18]: inactive
- Potency [19]: inactive
- Potency [20]: inactive

SMILES: Cc1c(Cl)cccc1Nc1ccccc1C(=O)O
- Potency [1]: inactive
- Potency [2]: inactive
- Potency [3]: inactive
- outcome [4]: inactive
- max response [5]: -5.01%
- Potency [6]: inactive
- Potency [7]: inactive
- Potency [8]: inactive
- Potency [9]: inactive
- Potency [10]: inactive
- Potency [11]: inactive
- Potency [12]: inactive
- Potency [13]: inactive
- Potency [14]: inactive
- Potency [15]: inactive
- outcome [16]: inactive
- Potency [17]: inactive
- Potency [19]: inactive
- Potency [20]: inactive

SMILES: CC(=O)OCC(=O)[C@@]1(O)CC[C@H]2[C@@H]3CCC4=CC(=O)C=C[C@]4(C)[C@@]3(F)[C@@H](O)C[C@@]21C
- Potency [1]: inactive
- Potency [2]: inactive
- Potency [3]: inactive
- outcome [4]: inactive
- max response [5]: -21.2%
- Potency [6]: inactive
- Potency [7]: inactive
- Potency [8]: inactive
- Potency [9]: inactive
- Potency [10]: inactive
- Potency [11]: 7.56 µM (active)
- Potency [12]: inactive
- Potency [13]: inactive
- Potency [14]: inactive
- Potency [15]: inactive
- outcome [16]: inactive
- Potency [17]: inactive
- Potency [18]: inactive
- Potency [19]: inactive
- Potency [20]: 3.01 µM (active)

SMILES: CCCC(=O)OCc1ccccc1
- Potency [1]: inactive
- Potency [2]: inactive
- Potency [3]: inactive
- outcome [4]: inactive
- max response [5]: 5.95%
- Potency [6]: inactive
- Potency [7]: inactive
- Potency [8]: inactive
- Potency [9]: inactive
- Potency [10]: inactive
- Potency [11]: inactive
- Potency [12]: inactive
- Potency [13]: inactive
- Potency [14]: inactive
- Potency [15]: inactive
- outcome [16]: inactive
- Potency [17]: inactive
- Potency [18]: inactive
- Potency [19]: inactive
- Potency [20]: inactive

SMILES: C=CC(C)CCC=C(C)C (configuration not stated)
- Potency [1]: inactive
- Potency [2]: inactive
- Potency [3]: inactive
- outcome [4]: inactive
- max response [5]: 0.513%
- Potency [6]: inactive
- Potency [7]: inactive
- Potency [8]: inactive
- Potency [9]: inactive
- Potency [10]: inactive
- Potency [11]: inactive
- Potency [12]: inactive
- Potency [13]: inactive
- Potency [14]: inactive
- Potency [15]: inactive
- outcome [16]: inactive
- Potency [17]: inactive
- Potency [18]: inactive
- Potency [19]: inactive
- Potency [20]: inactive

SMILES: C=Cc1ccc(C=C)cc1
- Potency [1]: inactive
- Potency [2]: inactive
- Potency [3]: inactive
- outcome [4]: inactive
- max response [5]: 11.4%
- Potency [6]: inactive
- Potency [7]: inactive
- Potency [8]: inactive
- Potency [9]: inactive
- Potency [10]: inactive
- Potency [11]: inactive
- Potency [12]: inactive
- Potency [13]: inactive
- Potency [14]: inactive
- Potency [15]: inactive
- outcome [16]: inactive
- Potency [17]: inactive
- Potency [18]: inactive
- Potency [20]: inactive

SMILES: CC(C)CCCCCOC(=O)CS
- Potency [1]: inactive
- Potency [2]: inactive
- Potency [3]: inactive
- outcome [4]: inactive
- max response [5]: 4.02%
- Potency [6]: inactive
- Potency [7]: inactive
- Potency [8]: inactive
- Potency [9]: inactive
- Potency [10]: inactive
- Potency [11]: inactive
- Potency [12]: inactive
- Potency [13]: inactive
- Potency [14]: inactive
- Potency [15]: inactive
- outcome [16]: inactive
- Potency [17]: inactive
- Potency [18]: inactive
- Potency [19]: inactive
- Potency [20]: inactive

SMILES: O=C(O)c1ccc(O)c(O)c1
- Potency [1]: inactive
- Potency [2]: inactive
- Potency [3]: inactive
- outcome [4]: inactive
- max response [5]: -5.14%
- Potency [6]: inactive
- Potency [7]: inactive
- Potency [8]: inactive
- Potency [9]: inactive
- Potency [10]: inactive
- Potency [11]: inactive
- Potency [12]: inactive
- Potency [13]: inactive
- Potency [14]: inactive
- Potency [15]: inactive
- outcome [16]: inactive
- Potency [17]: inactive
- Potency [18]: inactive
- Potency [19]: inactive
- Potency [20]: inactive

SMILES: OCCOc1cccc(OCCO)c1
- Potency [1]: inactive
- Potency [2]: inactive
- Potency [3]: inactive
- outcome [4]: inactive
- max response [5]: 12.3%
- Potency [6]: inactive
- Potency [7]: inactive
- Potency [8]: inactive
- Potency [9]: inactive
- Potency [10]: inactive
- Potency [11]: inactive
- Potency [12]: inactive
- Potency [13]: inactive
- Potency [14]: inactive
- Potency [15]: inactive
- outcome [16]: inactive
- Potency [17]: inactive
- Potency [18]: inactive
- Potency [19]: inactive
- Potency [20]: inactive

SMILES: CCCCCCC/C=C/C=O
- Potency [1]: inactive
- Potency [2]: inactive
- Potency [3]: inactive
- outcome [4]: inactive
- max response [5]: 6.61%
- Potency [6]: inactive
- Potency [7]: inactive
- Potency [8]: inactive
- Potency [9]: inactive
- Potency [10]: inactive
- Potency [11]: inactive
- Potency [12]: inactive
- Potency [13]: inactive
- Potency [14]: inactive
- Potency [15]: inactive
- outcome [16]: inactive
- Potency [17]: inactive
- Potency [18]: inactive
- Potency [20]: inactive

SMILES: CCCC(=O)OCCC(C)C
- Potency [1]: inactive
- Potency [2]: inactive
- Potency [3]: inactive
- outcome [4]: inactive
- max response [5]: -1.39%
- Potency [6]: inactive
- Potency [7]: inactive
- Potency [8]: inactive
- Potency [9]: inactive
- Potency [10]: inactive
- Potency [11]: inactive
- Potency [12]: inactive
- Potency [13]: inactive
- Potency [14]: inactive
- Potency [15]: inactive
- outcome [16]: inactive
- Potency [17]: inactive
- Potency [18]: inactive
- Potency [19]: inactive
- Potency [20]: inactive

SMILES: CCCCCCCCCCCCCCCCC(=O)O
- Potency [1]: inactive
- Potency [2]: inactive
- Potency [3]: inactive
- outcome [4]: inactive
- max response [5]: 3.49%
- Potency [6]: inactive
- Potency [7]: inactive
- Potency [8]: inactive
- Potency [9]: inactive
- Potency [10]: inactive
- Potency [11]: inactive
- Potency [12]: inactive
- Potency [13]: inactive
- Potency [14]: inactive
- Potency [15]: inactive
- outcome [16]: inactive
- Potency [17]: inactive
- Potency [18]: inactive
- Potency [19]: inactive
- Potency [20]: inactive
